# Screening results (PubChem)
# Shown are actives, neighbours in structure and some others; about 2.1% of the full set was active somewhere.
# APP 5UTR inh = APP translation inhibition; SH-SY5Y APP 5'UTR-luciferase reporter, luminescence; inhibition, % at 2 µM; 0.82% of 190,000 active;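 active = inhibition above a set limit, derived from the sample mean plus 3 SD, cut at about 45% in these data; inconclusive = one replicate passes the limit while the other fails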
# Ba/F3 V617F tox = reduce viability of Ba/F3 cells dependent on JAK2V617F | inhibition, % at 5.6 µM | 1.1% of 220,000 active | Ba/F3 EpoR-JAK2V617F viability, ATP luminescence | AID 1446;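 active = inhibition above the campaign mean plus 3 SD over all tested compounds, cut at about 24% in these data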;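 also: cytokine-independent growth of Ba/F3 cells driven by EpoR plus mutant JAK2; 0% = DMSO-treated cells and 100% = JAK inhibitor I control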
# aSyn UTR inh = MLPCN primary screen, SNCA 5' untranslated region. alpha-synuclein 5'UTR reporter, inhibitor activity. inhibition, % (tested at 7.5 µM). 0.82% of 300,000 active; in the data active = inhibition above about 60%; inconclusive = no clear call, values can overlap the other calls;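 also: H4 neuroglioblastoma cells stably carrying SNCA 5'UTR luciferase fusion; 0% = DMSO wells and 100% = positive control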
# KLF5 inh = inhibitors of KLF5 expression; inhibition, % at 5 µM; AID 1700; DLD-1 KLF5 promoter-luciferase reporter, luminescence; 0.23% of 290,000 active;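 active = inhibition above a per-plate limit of that plate's mean compound inhibition plus 3 SD, cut at about 60% in these data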;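 also: 0% = DMSO wells and 100% = LY294002 at 200 µM; higher means less KLF5 promoter-driven luciferase light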
# BaF3 tox = parental Ba/F3 viability inhibition as JAK2V617F counter-screen. CellTiter-Glo ATP luminescence. inhibition, % at 5.6 µM. 1.1% of 220,000 active;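 active = inhibition above a per-campaign cutoff, the mean inhibition of all tested compounds plus 3 SD, cut at about 27% in these data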;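 also: 0% = DMSO wells and 100% = JAK Inhibitor I control wells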
# IEC-6 cytotox = counter-screen for KLF5 inhibitors: cytotoxicity in IEC-6 cells; IEC-6 cytotoxicity, luminescence viability; inhibition, % at 5 µM; 0.78% of 290,000 active; AID 1825; in the data active = inhibition above about 22%;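 also: 0% = plate median of test compound wells and 100% = cytotoxic reference compound wells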
# Starred values were filed as active, the others as inactive; ? = inconclusive; nt = no result given.
SMILES,APP 5UTR inh,Ba/F3 V617F tox,aSyn UTR inh,KLF5 inh,BaF3 tox,IEC-6 cytotox
COc1ccccc1NC(=O)/C(C#N)=C/C=C/c1ccco1,88*,0,-6,13,4,3
Cc1cc(C)nc(-n2ncc3c2CC(c2cccc(Cl)c2)CC3=O)n1 (centres undefined),2,-3,13,-2,2,6
CCc1ccc(-c2nc(-c3ccncc3)no2)cc1,-168,2,nt,-119,5,-4
O=C(COC(=O)CCN1C(=O)/C(=C\C=C\c2ccccc2)SC1=S)Nc1ccc(Br)cc1,22,-2,65*,-2,4,-6
CC(NC(=O)CSc1ncccn1)c1ccc(Cl)cc1Cl (centres undefined),-8,-3,-2,-22,9,-7
O=C(Cn1c2ccccc2c(=O)c2ccccc21)N/N=C/c1ccc(N2CCCC2)c([N+](=O)[O-])c1,12,5,111*,-8,9,1
O=C(COc1ccc(/C=N/NC(=O)c2cc3ccccc3o2)cc1Cl)Nc1ccccc1,-32,-2,101*,-29,3,-5
O=[N+]([O-])c1ccc(CN2CCOCCOCCN(Cc3ccc([N+](=O)[O-])cc3)CCOCC2)cc1,8,-1,-15,-20,2,-3
O=C(COc1ccc([N+](=O)[O-])cc1)Nc1cccc2nsnc12,nt,nt,-49,8,nt,-10
O=C(NCc1cccnc1)c1c[nH]c2cc3c(cc2c1=O)OCCO3,-80,27*,-123,-63,41*,9
CC(NC(=O)COC(=O)c1ccc2c(c1)S(=O)(=O)N=C1CCCCCN12)C12CC3CC(CC(C3)C1)C2 (centres undefined),28,-2,68*,-32,3,-3
O=C(Nc1cccc(C(F)(F)F)c1)Oc1ccc(Cl)c2cccnc12,nt,-5,75*,-7,2,-3
COc1ccc(S(=O)(=O)N2c3cc(Cl)ccc3Oc3nc4ccccc4nc32)cc1,-17,-5,100*,-7,-1,5
Cc1ccc2nc(-c3ccc(NC(=S)NC4CC(C)(C)NC(C)(C)C4)cc3)sc2c1,-168,2,121*,-128,10,4
CCc1ccc(/C=C/C(=O)c2cc(Br)ccc(=O)c2O)cc1,-5,-3,72*,-23,-2,1
O=C(O)CCc1[nH]c2ccccc2c1Sc1ccccc1,nt,nt,18,-35,nt,0
Oc1ccc(CN2CCCCC2)c2cccnc12,88*,86*,?,14,62*,2
CN(C)c1cccc(NC2=CC(=[N+]3CCOCC3)CC(C)(C)C2)c1,5,2,1,-18,4,-2
COCCNc1nc2c(c(=O)n(C)c(=O)n2C)n1Cc1cccc(C(F)(F)F)c1,-1,59*,2,-59,60*,-6
CC1=C(C)/C(=N\OS(=O)(=O)c2ccccc2)C=CC1=O,74*,91*,-80,-36,91*,-5
COc1ccc(C(=O)C[n+]2ccc(-c3nnc4n3CCCCC4)cc2)cc1,nt,-2,-17,5,0,-3
Oc1c(CN2CCCCC2)cc(Br)c2cccnc12,67*,44*,112*,41,27*,-6
COc1cccc(/C=N/Nc2cc(-n3nc(C)cc3-c3ccccc3)ncn2)c1O,71*,2,110*,-38,7,-6
Cc1n(C)c2cc(Cl)ccc2[n+]1Cc1ccccc1,5,56*,16,-15,94*,3
COc1cc(OC)cc(C(=O)N/N=C/c2ccc(OC)c(COc3ccc4ccccc4c3)c2)c1,56*,2,5,4,5,5
SMILES,APP 5UTR inh,Ba/F3 V617F tox,aSyn UTR inh,KLF5 inh,BaF3 tox,IEC-6 cytotox
O=C(COc1ccc2ccc(=O)oc2c1)Nc1c(Cl)cccc1C(F)(F)F,nt,nt,10,-15,nt,-6
CC(=O)Nc1nc(C)c(-c2csc(Nc3cccc([N+](=O)[O-])c3)n2)s1,-10,-2,67*,-41,3,12
CC(C)n1cc(CNC(=O)C2CCC(=O)N(Cc3ccccc3F)C2)cn1 (centres undefined),nt,nt,4,-31,nt,3
CCN(CC(=O)NCc1cccs1)C(=O)c1ccc(OC)c(OC)c1,nt,nt,13,nt,nt,nt
Cc1ccc(NC(=O)COC(=O)c2ccc([N+](=O)[O-])s2)c(C)c1,58*,-2,-9,0,4,-1
CC(/C=N/NC(=O)c1cc(-c2ccncc2)nc2ccccc12)=C\c1ccco1,88*,-3,86*,-21,0,-6
COc1cc(/C=C2/CC/C(=C/c3ccc(O)c(OC)c3)C2=O)ccc1O,nt,-4,-71,-13,0,-2
O=C(N/N=C\c1c(O)ccc2ccccc12)c1ccc(O)cc1,nt,nt,75*,53,nt,0
CC(=O)OCCc1[nH]c2ccccc2c1C,nt,nt,-26,-12,nt,7
O=C(C1CC1)N1CCC(c2nc(-c3ccc(S(=O)(=O)NCC4CCCO4)cc3)no2)CC1 (centres undefined),-10,5,-24,-24,35*,7
Cc1cc(C)cc(-n2c(C)cc(/C=N/NC(=O)CN(c3c(C)cccc3C)S(C)(=O)=O)c2C)c1,90*,-1,6,-15,2,-4
COc1cccc(OCC(=O)NNC(=O)C(=O)Nc2cccc(C)c2)c1,nt,nt,-61,-40,nt,-1
Cc1ccc(NC(=O)c2ccc(S(=O)(=O)N3CCOCC3)cc2)cc1,nt,nt,-20,-8,nt,-1
O=C(NC(=S)NCc1cccnc1)c1ccc([N+](=O)[O-])cc1,2,-2,-22,-5,2,0
CCOC(=O)C1(CCOC)CCN(C(=O)c2ccccc2-c2cccc(C)c2)CC1,-5,4,24,-27,82*,4
Cc1ccc(/C=C/C(=O)c2cc(Br)ccc2OC(=O)c2ccco2)cc1,51*,-4,-94,-36,1,-4
COc1ccc(C(=O)c2c(C(F)(F)F)oc3c2C(=O)c2ccccc2C3=O)cc1OC,19,3,111*,-35,5,2
COc1ccc(CNc2cc(C)nc3ncnn23)c(OC)c1,-4,6,38,-13,31*,-2
Oc1ccccc1C1Nc2cccc3cccc(c23)N1,-10,-4,2,-19,0,4
NC(=O)CCCn1c(C(=O)c2ccc(Cl)cc2)c2ccc([N+](=O)[O-])cc2[n+]1[O-],nt,nt,21,nt,nt,nt
Oc1c(CN2CCN(c3ccccn3)CC2)cc(Cl)c2cccnc12,78*,-2,92*,2,4,-5
CC(C)(C)NC(=O)C(OC(=O)Cn1nnc(-c2ccc(F)cc2)n1)c1ccncc1 (centres undefined),-22,1,15,-37,93*,-2
Cc1ccc2nc(-c3cc(N)cc(N)c3)oc2c1,38,0,62*,-7,1,-8
O=C1C2C3C=CC(CC3)C2C(=O)N1c1ccc2c(c1)OCO2 (centres undefined),11,0,0,3,2,-3
COc1ccc(Cn2c(C3CCCCC3)nc3c(c(=O)c4ccccc4n3C)c2=O)cc1,nt,0,32,-4,-1,5
COc1ccc(/C=C(\NC(=O)c2ccco2)C(=O)N2CCCCC2)cc1,nt,nt,2,6,nt,0
